Test results reported in ChEMBL document CHEMBL1961873, “Compounds: GSK PKIS; Assays: Nanosyn kinase panel” (2012).

Assays:
[1] = target: T1, Serine/threonine-protein kinase TBK1 (Homo sapiens) (UniProt Q9UHD2); conditions: at 1 µM;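 further: values are mean inhibition of TBK1, screened as part of the GSK published kinase inhibitor set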
T1 sequence (whole entry): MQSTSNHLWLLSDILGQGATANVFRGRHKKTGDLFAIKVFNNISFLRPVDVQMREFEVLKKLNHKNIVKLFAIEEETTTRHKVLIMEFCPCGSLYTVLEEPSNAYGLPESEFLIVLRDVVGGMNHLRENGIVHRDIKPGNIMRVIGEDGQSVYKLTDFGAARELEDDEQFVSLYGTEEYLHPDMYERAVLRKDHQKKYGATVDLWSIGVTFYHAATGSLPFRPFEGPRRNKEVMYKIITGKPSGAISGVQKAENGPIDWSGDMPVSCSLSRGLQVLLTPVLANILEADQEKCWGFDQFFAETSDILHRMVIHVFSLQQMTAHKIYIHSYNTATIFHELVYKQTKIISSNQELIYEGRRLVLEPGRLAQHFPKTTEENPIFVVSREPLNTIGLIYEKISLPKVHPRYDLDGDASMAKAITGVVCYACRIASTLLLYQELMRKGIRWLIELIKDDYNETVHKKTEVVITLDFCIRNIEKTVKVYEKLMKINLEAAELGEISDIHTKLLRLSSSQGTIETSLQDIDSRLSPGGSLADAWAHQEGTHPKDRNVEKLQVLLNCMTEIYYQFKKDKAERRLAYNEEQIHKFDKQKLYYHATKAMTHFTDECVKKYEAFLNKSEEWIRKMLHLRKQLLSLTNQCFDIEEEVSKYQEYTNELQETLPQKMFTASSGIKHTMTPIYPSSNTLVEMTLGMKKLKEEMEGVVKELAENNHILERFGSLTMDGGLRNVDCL

[2] = target: T2, Testis-specific serine/threonine-protein kinase 1 (Homo sapiens) (UniProt Q9BXA7); conditions: at 0.1 µM
T2 sequence (whole entry): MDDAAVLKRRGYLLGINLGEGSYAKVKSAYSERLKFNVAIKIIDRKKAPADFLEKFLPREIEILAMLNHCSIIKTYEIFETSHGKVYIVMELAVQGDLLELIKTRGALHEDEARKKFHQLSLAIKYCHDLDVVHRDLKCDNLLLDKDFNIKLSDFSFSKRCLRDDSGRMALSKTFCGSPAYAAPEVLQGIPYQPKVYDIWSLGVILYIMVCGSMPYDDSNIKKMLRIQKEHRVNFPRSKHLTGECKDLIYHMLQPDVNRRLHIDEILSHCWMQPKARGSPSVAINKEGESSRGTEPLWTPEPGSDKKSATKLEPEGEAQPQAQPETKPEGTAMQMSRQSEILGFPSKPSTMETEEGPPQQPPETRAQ

[3] = target: T2, Testis-specific serine/threonine-protein kinase 1 (Homo sapiens); conditions: at 1 µM
[4] = target: T3, Testis-specific serine/threonine-protein kinase 2 (Homo sapiens) (UniProt Q96PF2); conditions: at 0.1 µM
T3 sequence (whole entry): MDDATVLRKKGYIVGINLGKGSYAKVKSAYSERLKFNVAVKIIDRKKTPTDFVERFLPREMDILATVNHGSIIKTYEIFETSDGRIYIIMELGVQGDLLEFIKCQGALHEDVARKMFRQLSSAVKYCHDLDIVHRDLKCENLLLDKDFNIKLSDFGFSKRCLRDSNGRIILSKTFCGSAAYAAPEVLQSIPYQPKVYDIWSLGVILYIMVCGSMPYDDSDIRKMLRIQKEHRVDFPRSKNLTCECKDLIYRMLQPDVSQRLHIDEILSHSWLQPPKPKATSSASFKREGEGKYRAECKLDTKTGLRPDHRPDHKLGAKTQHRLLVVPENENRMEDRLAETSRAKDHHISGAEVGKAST

[5] = target: T3, Testis-specific serine/threonine-protein kinase 2 (Homo sapiens); conditions: at 1 µM
[6] = target: Casein kinase I isoform alpha (Homo sapiens) (UniProt P48729); conditions: at 0.1 µM
[7] = target: Casein kinase I isoform alpha (Homo sapiens) (UniProt P48729); conditions: at 1 µM
[8] = target: Casein kinase I isoform gamma-1 (Homo sapiens) (UniProt Q9HCP0); conditions: at 0.1 µM
[9] = target: Casein kinase I isoform gamma-1 (Homo sapiens) (UniProt Q9HCP0); conditions: at 1 µM
[10] = target: Casein kinase I isoform gamma-2 (Homo sapiens) (UniProt P78368); conditions: at 0.1 µM
[11] = target: Casein kinase I isoform gamma-3 (Homo sapiens) (UniProt Q9Y6M4); conditions: at 0.1 µM
[12] = target: Casein kinase I isoform gamma-3 (Homo sapiens) (UniProt Q9Y6M4); conditions: at 1 µM
[13] = target: Cyclin-dependent kinase 1 (Homo sapiens) (UniProt P06493); conditions: at 0.1 µM
[14] = target: Cyclin-dependent kinase 1 (Homo sapiens) (UniProt P06493); conditions: at 1 µM
[15] = target: Cyclin-dependent kinase 2 (Homo sapiens) (UniProt P24941); conditions: at 0.1 µM
[16] = target: Cyclin-dependent kinase 2 (Homo sapiens) (UniProt P24941); conditions: at 1 µM
[17] = target: Cyclin-dependent kinase 2 (Homo sapiens) (UniProt P24941); conditions: at 0.1 µM; remark: listed apart in the source
[18] = target: Cyclin-dependent kinase 2 (Homo sapiens) (UniProt P24941); conditions: at 1 µM; remark: listed apart in the source
[19] = target: CDK3/Cyclin E (Homo sapiens) (UniProt P24864+Q00526); conditions: at 0.1 µM;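 further: reported percentages are mean inhibition values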
[20] = target: Casein kinase I isoform gamma-2 (Homo sapiens) (UniProt P78368); conditions: at 1 µM

Chain of Cyclin-dependent kinase 1 (Homo sapiens) (P06493 whole entry, looked up): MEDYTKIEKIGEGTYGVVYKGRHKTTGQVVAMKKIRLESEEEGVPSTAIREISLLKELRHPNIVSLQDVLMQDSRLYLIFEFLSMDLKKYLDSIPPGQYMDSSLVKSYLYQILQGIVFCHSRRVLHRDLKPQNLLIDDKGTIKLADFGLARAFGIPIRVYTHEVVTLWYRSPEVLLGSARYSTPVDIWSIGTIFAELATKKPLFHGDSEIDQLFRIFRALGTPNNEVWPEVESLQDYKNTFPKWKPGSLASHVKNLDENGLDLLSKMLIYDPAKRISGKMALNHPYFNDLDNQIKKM
Chain of Casein kinase I isoform gamma-3 (Homo sapiens) (Q9Y6M4 whole entry, looked up, canonical isoform): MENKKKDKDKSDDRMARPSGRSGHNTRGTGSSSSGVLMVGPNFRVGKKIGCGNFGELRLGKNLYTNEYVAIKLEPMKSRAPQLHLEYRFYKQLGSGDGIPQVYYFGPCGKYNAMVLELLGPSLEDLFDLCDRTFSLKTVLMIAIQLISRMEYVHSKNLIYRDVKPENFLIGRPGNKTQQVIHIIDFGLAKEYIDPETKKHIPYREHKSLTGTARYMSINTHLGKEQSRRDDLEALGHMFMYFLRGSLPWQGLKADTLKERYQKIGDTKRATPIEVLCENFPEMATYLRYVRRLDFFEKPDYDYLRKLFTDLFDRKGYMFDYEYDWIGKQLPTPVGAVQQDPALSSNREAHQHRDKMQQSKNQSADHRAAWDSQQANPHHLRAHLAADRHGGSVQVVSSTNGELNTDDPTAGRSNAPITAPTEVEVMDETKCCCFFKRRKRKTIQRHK
Chain of Casein kinase I isoform alpha (Homo sapiens) (P48729 2-337 limits assumed): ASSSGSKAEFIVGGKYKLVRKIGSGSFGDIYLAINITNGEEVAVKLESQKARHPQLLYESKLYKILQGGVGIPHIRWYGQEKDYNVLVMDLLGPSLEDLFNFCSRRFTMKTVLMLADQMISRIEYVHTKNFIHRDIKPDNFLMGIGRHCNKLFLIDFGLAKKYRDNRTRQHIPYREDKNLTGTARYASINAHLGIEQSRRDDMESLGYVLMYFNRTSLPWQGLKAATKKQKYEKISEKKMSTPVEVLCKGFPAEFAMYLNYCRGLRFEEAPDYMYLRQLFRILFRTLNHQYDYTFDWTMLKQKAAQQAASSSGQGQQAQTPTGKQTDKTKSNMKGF
Chain of CDK3/Cyclin E (Homo sapiens) (P24864 whole entry, looked up, canonical isoform): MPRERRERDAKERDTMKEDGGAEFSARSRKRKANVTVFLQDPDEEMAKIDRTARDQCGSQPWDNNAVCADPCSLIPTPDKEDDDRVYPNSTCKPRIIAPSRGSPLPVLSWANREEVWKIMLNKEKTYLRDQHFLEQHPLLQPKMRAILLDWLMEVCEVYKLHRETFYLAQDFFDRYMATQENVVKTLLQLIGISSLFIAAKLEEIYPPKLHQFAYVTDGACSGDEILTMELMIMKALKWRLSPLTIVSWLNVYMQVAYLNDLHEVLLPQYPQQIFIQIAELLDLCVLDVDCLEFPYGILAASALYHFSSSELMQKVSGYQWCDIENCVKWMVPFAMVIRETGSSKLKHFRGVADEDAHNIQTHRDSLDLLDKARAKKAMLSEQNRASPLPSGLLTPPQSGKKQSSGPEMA
Chain of CDK3/Cyclin E (Homo sapiens) (Q00526 whole entry, looked up, canonical isoform): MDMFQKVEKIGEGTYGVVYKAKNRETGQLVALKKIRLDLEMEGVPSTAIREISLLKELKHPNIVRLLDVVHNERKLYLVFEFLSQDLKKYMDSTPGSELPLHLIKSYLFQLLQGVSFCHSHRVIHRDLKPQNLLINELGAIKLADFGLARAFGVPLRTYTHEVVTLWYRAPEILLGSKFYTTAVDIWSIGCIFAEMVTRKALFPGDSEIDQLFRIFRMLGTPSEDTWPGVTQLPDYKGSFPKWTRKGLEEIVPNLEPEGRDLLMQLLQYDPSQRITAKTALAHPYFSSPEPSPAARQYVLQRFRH
Chain of Casein kinase I isoform gamma-1 (Homo sapiens) (Q9HCP0 whole entry, looked up, canonical isoform): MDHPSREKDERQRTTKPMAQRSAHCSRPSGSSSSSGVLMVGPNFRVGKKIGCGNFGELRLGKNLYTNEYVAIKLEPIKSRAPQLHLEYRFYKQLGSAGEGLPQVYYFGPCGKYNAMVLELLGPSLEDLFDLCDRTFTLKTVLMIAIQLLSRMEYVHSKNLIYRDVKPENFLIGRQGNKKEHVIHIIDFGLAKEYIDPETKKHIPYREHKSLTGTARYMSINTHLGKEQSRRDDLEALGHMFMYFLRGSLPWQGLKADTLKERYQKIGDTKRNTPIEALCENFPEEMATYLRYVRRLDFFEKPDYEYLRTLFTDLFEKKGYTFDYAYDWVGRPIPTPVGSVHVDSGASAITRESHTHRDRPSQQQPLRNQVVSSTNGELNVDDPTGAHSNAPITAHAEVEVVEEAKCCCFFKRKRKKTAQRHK
Chain of Casein kinase I isoform gamma-2 (Homo sapiens) (P78368 whole entry, looked up, canonical isoform): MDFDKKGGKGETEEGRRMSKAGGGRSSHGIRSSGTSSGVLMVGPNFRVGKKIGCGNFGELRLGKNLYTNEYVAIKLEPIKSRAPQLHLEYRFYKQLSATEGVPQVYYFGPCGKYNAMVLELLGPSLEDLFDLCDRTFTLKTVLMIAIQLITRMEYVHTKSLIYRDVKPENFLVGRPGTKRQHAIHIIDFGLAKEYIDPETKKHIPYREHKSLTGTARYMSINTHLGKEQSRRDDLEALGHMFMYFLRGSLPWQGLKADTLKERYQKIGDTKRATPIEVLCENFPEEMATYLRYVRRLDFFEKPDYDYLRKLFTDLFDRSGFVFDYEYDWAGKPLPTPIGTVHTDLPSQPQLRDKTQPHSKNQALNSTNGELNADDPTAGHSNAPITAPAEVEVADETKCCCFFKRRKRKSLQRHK

SMILES	inhibition [1] [%]	inhibition [2] [%]	inhibition [3] [%]	inhibition [4] [%]	inhibition [5] [%]	inhibition [6] [%]	inhibition [7] [%]	inhibition [8] [%]	inhibition [9] [%]	inhibition [10] [%]	inhibition [11] [%]	inhibition [12] [%]	inhibition [13] [%]	inhibition [14] [%]	inhibition [15] [%]	inhibition [16] [%]	inhibition [17] [%]	inhibition [18] [%]	inhibition [19] [%]	inhibition [20] [%]
CCCN1CCC=C(c2ccc(Nc3nc(Nc4ccccc4C(N)=O)c4cc[nH]c4n3)c(C)c2)C1	9.03	29.9	76.7	7.28	37.6	8.97	47.6	22.5	59.8	31.1	36.1	69.3	2.18	7.53	5.19	22.5	3.79	28.3	-2.97	–
NS(=O)(=O)c1ccc(N/N=C2\C(=O)Nc3ccc(C(=O)NCCc4c[nH]cn4)cc32)cc1	26.8	6.64	11.2	3.37	1.67	9.71	8.41	4.44	9.85	3.01	5.54	16.4	30.1	76.1	–	–	–	–	26.9	9.23
CNC(=O)c1cncc(/C=C/c2c(Cl)cccc2Cl)c1	4.76	3.51	4.44	1.15	3.45	2.31	6.99	4.49	6.18	2.94	1.61	4.59	-1.13	-0.82	0.92	-0.22	-0.41	3.85	-4.75	7.62
NC(=O)c1cccc(Nc2nccc(Nc3cccc4[nH]ncc34)n2)c1	26.1	-0.96	15.6	-1.7	-1.85	1.36	1.87	-2.71	5.27	-1.57	-2.55	9.56	1.69	14.5	10.3	59.9	3.38	34.2	1.14	1.89
CC1=C(C(=O)Nc2ccc3[nH]ncc3c2)C(c2ccc(F)cc2)NC(=O)N1 (stereo unspecified)	3.11	1.04	1.21	1.2	1.4	0.46	1.43	1.54	2.31	1.41	0.29	0.47	0.21	-0.93	3.84	7.76	2.47	9.24	3.12	1.77
Cc1cccc(-c2n[nH]cc2-c2ccc3ncccc3n2)n1	-2.11	0.8	0.75	-0.09	1.08	1.85	1.42	0.4	1.1	0.55	0.08	1.59	0.3	2.06	0.57	-1.61	0.23	0.63	0.85	0.49
Cc1cc(O)cc(C)c1/C=C/c1cncc(-c2nn[nH]n2)c1	5.41	2.79	2.61	1.18	0.73	7.75	10.6	1.82	3.8	0.59	-0.15	1.13	-2.89	-3.31	-1.42	2.36	0.42	0.7	2.82	3.73
CC(C)=Cc1cccc2c1/C(=N/Nc1ccc(S(N)(=O)=O)cc1)C(=O)N2	26.3	1.27	2.47	0.49	0.88	6.16	2.83	0.52	1.12	1.67	-0.08	2.43	28.7	69.7	103	92.4	74.1	79.3	68.5	0.64
CCn1c(-c2nonc2N)nc2cnc(Oc3cccc(NC(=O)c4ccc(OCCN5CCOCC5)cc4)c3)cc21	7.42	24.3	72.8	2.29	3.44	0.67	1.31	3.07	2.93	2.55	1.57	1.58	0.45	3.69	2.58	7.1	2.65	5.1	-0.07	3.09
Nc1ncnc2occ(-c3ccc(NC(=O)Nc4cc(C(F)(F)F)cc(C(F)(F)F)c4)cc3)c12	3.1	-0.4	-1.46	1.06	-2.08	-0.62	1.87	1.49	2.74	0.5	1.91	1.31	-0.06	4.1	0.86	2.88	1.68	3.96	-1.28	1.8
COc1cc2ncn(-c3cc(O[C@H](C)c4ccccc4Cl)c(C(N)=O)s3)c2cc1OC	6.39	4.46	8.45	2.71	4.44	3	3.21	3.26	3.83	2.55	2.15	3.1	0.89	6.45	–	–	–	–	2.71	2.68
Cc1ccc(NC(=O)c2ccnc(N3CCCC3)c2)cc1-c1ccc(C(=O)NCC2CC2)cc1	8.32	3.77	3.59	1.08	1.39	5.28	2.01	0.99	3.3	-0.87	0.96	2.49	-0.58	2.14	-0.92	2.88	6.57	6.44	9.73	2.39
COC(=O)Nc1nc2cc(Oc3ccc(NC(=O)Nc4cccc(C(=O)O)c4)cc3)ccc2[nH]1	2.42	0.41	0.96	0.4	0.93	2.25	0.72	-2.42	-2.13	-2.21	-2.29	-0.39	-2.2	0.34	-1.03	4.44	1.71	1.67	1.76	-2.28
